# Assay outcomes from PubChem BioAssay.
# An excerpt weighted towards active compounds, which were near 7.3% of everything screened.
# Luciferase inh – Firefly luciferase inhibition profiling of diverse chemical library using quantitative high-throughput screening; purified P. pyralis luciferase, luminescence, biochemical; 2.5% of 76,000 active; Potency, µM (doses to about 115 µM), most hits filed as inhibitors; note: nearly all actives have a fitted effect of over 65% in size
#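 Purified 10nM P. pyralis luciferase with 10uM D-luciferin and 10uM ATP in 50mM Tris acetate pH 7.5, 10mM Mg acetate, 0.01% Tween-20, 0.05% BSA. qHTS titration; luminescence read by CCD imager.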
# SNCA expr inhib – Primary qHTS assay for inhibitors of alpha-synuclein gene (SNCA) expression; 0.17% of 140,000 active; HEK-293 SNCA-luciferase knock-in, luminescence, 24 h; Potency, µM (series often up to 57.2 µM), actives largely listed as inhibitors; note: nearly all actives have a fitted effect of over 45% in size
# HEK293 viab – GF-AFC viability counterscreen for inhibitors of alpha-synuclein gene (SNCA) expression; HEK-293-SNCA-luc viability, GF-AFC fluorescence, 24 h; 0.12% of 150,000 active; Potency, µM (titrated, usually from 57.1 µM), actives largely listed as cytotoxic; note: nearly all actives have a fitted effect of over 30% in size
#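 Cytotoxicity counterscreen: after 24 h compound treatment of genome-edited SNCA-luciferase HEK-293 cells, live-cell protease substrate GF-AFC read by fluorescence after 30 min; activity scaled between DMSO (0%) and medium-only (-100%), curves Hill-fitted.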
# HEK293 tox – Cytotoxic Profiling in HEK 293 Cell Line of Diverse Libraries Using Quantitative High-Throughput Screening; HEK 293 viability, ATP luminescence (CellTiter-Glo), 48-72 h; Potency, µM (doses to about 115 µM), usual class: inhibitors; 6.6% of 94,000 active; AID 1345083, 2018; note: nearly all actives have a fitted effect of over 60% in size
#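 HEK 293 cells seeded at 250 cells/well were exposed to compound for 48 or 72 hr at 37 degree Celsius. Viability taken as ATP content by CellTiter-Glo luminescence.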
# NIH3T3 tox – Cytotoxic Profiling in NIH 3T3 Cell Line of Diverse Libraries Using Quantitative High-Throughput Screening. NIH 3T3 viability, CellTiter-Glo ATP luminescence, 48-72 h. 4.3% of 94,000 active. AID 1345082, 2018. Potency, µM (top dose mostly 96.7 µM), actives largely listed as inhibitors; note: nearly all actives have a fitted effect of over 55% in size
#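 Luminescent ATP readout (CellTiter-Glo, 10 min RT) after 48 or 72 hr compound exposure of NIH 3T3 cells seeded at 400 cells/well in 1536-well format; quantitative HTS.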
# IP6K1 inhibitor – Primary qHTS assay for small molecule inhibitors of Inositol hexaphosphate kinase 1 (IP6K1). Inositol hexakisphosphate kinase 1 (Homo sapiens), Q92551. IP6K1 kinase, ADP-Glo luminescence, 2 h; active compounds read low. activity change, % (series mostly up to about 58 µM). 0.81% of 140,000 active; in the data active = activity change below about -25%
# Target sequence (Q92551 whole entry, looked up): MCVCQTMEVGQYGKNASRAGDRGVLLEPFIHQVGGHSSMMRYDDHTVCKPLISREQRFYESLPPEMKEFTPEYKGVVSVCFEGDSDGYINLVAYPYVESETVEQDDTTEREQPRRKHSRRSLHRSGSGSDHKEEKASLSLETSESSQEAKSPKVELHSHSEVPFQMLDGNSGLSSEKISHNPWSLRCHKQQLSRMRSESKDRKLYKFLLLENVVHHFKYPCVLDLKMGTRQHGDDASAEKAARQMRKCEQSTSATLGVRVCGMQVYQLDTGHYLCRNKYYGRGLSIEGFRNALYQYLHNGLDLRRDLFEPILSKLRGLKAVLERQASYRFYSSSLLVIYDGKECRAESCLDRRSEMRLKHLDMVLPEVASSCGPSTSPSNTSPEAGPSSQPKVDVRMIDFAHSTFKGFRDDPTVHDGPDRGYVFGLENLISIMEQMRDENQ
#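 ADP-Glo luminescence measures ADP made by human IP6K1 during a 2 h RT reaction with ATP/IP6 (mix at 1.3 mM/130 uM); top library doses 57.5 and 19.1 uM final.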
# Numbers stand for hits; n = inactive; u = inconclusive; x = not tested or not shown; ! = a repeat was not active; [ ] = another dose, or the depositor's remark. Unless noted, calls come from the whole dose curve; as a rule, active = well fitted curve in the direction sought with a large enough effect; inconclusive = small, poorly fitted or top-dose-only effect, or another doubt; inactive = no such curve, though single readings can be large; an effect the other way counts as inactive or inconclusive.
SMILES,Luciferase inh,SNCA expr inhib,HEK293 viab,HEK293 tox,NIH3T3 tox,IP6K1 inhibitor
COc1ccc(C(=O)N2CCCN(c3cc(-c4ccc(Br)cc4)[nH]n3)CC2)cc1F,n,u,u,39.8µM,22.4µM,n
COc1ccc(N2CCN(C(=O)Nc3nc(C)ns3)CC2(C)C)cc1,n,n,n,10µM,u,n
COc1ccc(CN2CC[C@H](c3nnc(-c4ccccc4F)o3)C2)cc1,n,n,n,n,n,n
CC1=C[C@@H](CNC(=O)CCC(=O)O)[C@H](C(C)C)C[C@H]1Cc1nc2c(C)cccc2[nH]1,n,n,n,u,n,n
O=C(NCCCc1ccccc1)c1nc2sccn2c1-c1cccc(C(F)(F)F)c1,x,u,n,50.1µM,u,n
CCc1nc2c(c(-c3ccc(OC)cc3)n1)CCN(C(=O)c1ccc(C)cc1)CC2,x,n,n,n,n,n
CN(C)CCOCC1(C)COc2ccc(C(=O)Nc3cccc(Cl)c3)cc2N1 (configuration not stated),45µM,n,n,63µM,45µM,n
Cc1ccc(NC(=O)O[C@@H]2CC[C@]3(C)[C@H](CC[C@H]4OC(=O)C[C@H]43)[C@]2(C)CO)cc1,n,n,n,n,n,n
Cc1noc(-c2cn(C3CCN(C(=O)Cc4cccc(Cl)c4)CC3)nn2)n1,n,n,n,n,n,n
Cc1cc(C(=O)Nc2ccc([C@H]3OCC(=O)N(CC(=O)N(C)C)[C@@H]3CO)cc2)n(C)n1,n,n,n,n,n,n
COc1ccc(OC)c(CNC(=O)C2CCN(C(=O)N3CC4CC(C3)[C@H]3CCCC(=O)N3C4)CC2)c1 (some centres not stated),n,n,n,n,n,n
O=C(c1cccc(C(F)(F)F)c1)N1CCOCC2(CN(Cc3cc(F)cc(F)c3)C2)C1,n,n,n,n,n,n
COc1cc(=O)n2c(c1C(=O)Nc1ccc(C)cc1)CCCC2,n,n,n,n,u,n
CCCc1nc(C(=O)N2CCC3(CCc4ccccc43)CC2)cs1,n,n,n,u,u,n
COc1cc(CNC(C)C)ccc1OCC(O)CN1CCSCC1 (configuration not stated),n,n,n,n,n,n
O=C(COc1ccccc1)NC[C@H]1COCc2nc3cc(F)ccc3n21,n,n,n,79µM,u,n
Cc1cc2c(-c3ccccc3O)nc(-c3c(C)noc3C)cc2[nH]1,n,n,u,u,u,n
CCCc1noc(-c2cn(C3CCN(C(=O)Cc4cccc(F)c4)CC3)nn2)n1,n,n,n,n,n,n
CCOc1ccc2c(n1)CCN(C(=O)c1ccc(C(C)C)cc1)C2,31.6µM,n,n[12.5 µM],u,u,n
Oc1ccccc1-c1cnc2n[nH]c(-c3ccc4c(c3)OCO4)c2n1,u,n,n,u,u,n
CC(C)c1ccc(C(=O)N2CCc3[nH]nc(C(=O)NCCCc4ccccc4)c3C2)cc1,n,n,n,n,n,n
CN1C[C@H](NC(=O)c2cnccn2)CCC[C@@H](C(=O)NCc2cc(F)cc(F)c2)CC1=O,n,n,n,n,n,n
Cc1ccc(Nc2ccnc(N3CCC(NC(=O)c4ccccc4C)CC3)n2)cc1,x,u,u,35µM,25µM,n
C[C@@]12CO[C@@H](CNC(=O)C3CCCC3)O[C@@H]1CC[C@]1(C)[C@@H]2CC[C@@H](O)[C@H]1CC(=O)NCc1ccc(F)cc1,n,n,n,u,u,n
COc1ccccc1/C=C/CN1CCCC(CCC(=O)Nc2ccccc2F)C1 (configuration not stated),n,n,n,45µM,u,n
SMILES,Luciferase inh,SNCA expr inhib,HEK293 viab,HEK293 tox,NIH3T3 tox,IP6K1 inhibitor
CCCC(=O)N1Cc2ccccc2CC2(CCCN(CC3CCNC3)C2)C1 (configuration not stated),x,n,n,u,n,n
COc1cc(OC)cc(OCc2nc3c(n2Cc2ccccc2)C(=O)N(Cc2ccccc2F)CCN3)c1,n,u,u,32µM,u,n
O=C(CC1CCCCC1)N1CCC2(CC1)CC(N(Cc1ccc(F)cc1)C1CC1)CCO2 (configuration not stated),n,n,n,50µM,u,n
Cc1ccc(Nc2ccnc(N3CC4CCC(C3)N4CC(F)(F)F)n2)cc1,x,n,n,40µM,28µM,n
CCOc1ccc(NC(=O)c2ccc3c(c2)N(CC)C2CCCCCN2C3=O)cc1 (configuration not stated),n,n,n[12.5 µM],u,u,n
COc1ccc(-c2nc(N3CCOC[C@H]3C)cc3c2CN(C(C)C)C3=O)cc1,n,n,n,112µM,79.4µM,n
Cc1ccccc1-c1[nH]nc2ncc(-c3ccccc3O)nc12,n,n,n,63.1µM,u,n
O=S(=O)(c1ccccc1)N1CCN(c2cc(C3CC(O)C3)ncn2)CC1 (configuration not stated),n,n,n,40µM!,u,n
CCOC(=O)c1cc2cc(NCC3=CC(C)(C)COc4ccc(OC)cc43)ccc2o1,x,x,x,u,n,n
CNC(=O)CCn1ncc2cc(OCc3ccccc3-c3cccc(C)c3)ccc21,45µM,n,u,100µM,89µM,n
O=C(c1cccs1)N1CCOc2ccc(N3CCCC3)cc2C1,x,n,n,17.8µM,u,n
COC(=O)c1ccc2nc(C[C@@H]3C[C@@H](C(C)C)[C@H](CNCc4ccccc4O)C=C3C)[nH]c2c1,n,n,n,22.4µM,20µM,n
COc1ccc(Cl)cc1C(=O)NC1CCN(c2cc(-c3cccs3)[nH]n2)CC1,n,u,n,u,7.94µM,n
CCOc1ccccc1C1NC(=O)N(CC(=O)Nc2cccc(C(F)(F)F)c2)C2=C1C(=O)OC2 (configuration not stated),n,u,n,u,45µM,n
CC1(CNCc2ccccc2)COc2ccc(C(=O)NCc3cccs3)cc2N1 (configuration not stated),n,n,n,u,u,n
